Measurements reported in PubChem BioAssay (NCI).
This is part of a sample that, as a whole, favours compounds with a hit. Of some 83,000 tested, about 20% had one in any assay.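 The endpoint reported here, percent growth, reads 100 for growth as untreated, 0 for no net growth and -100 for all cells dead.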 Activity calls are given as the source filed them. Rule for the calls: active = growth percent below 10; inactive = the rest.

The compounds below were run on MDA-MB-468 breast (assay: NCI-60 one-dose screen, 48 h (100 = growth as untreated, 0 = no growth, -100 = all killed)). Details: 10 µM unless noted.

SMILES	growth
COc1cc(-c2nc(SCCC(C)C)nc(Nc3ccc(S(N)(=O)=O)cc3)c2C#N)cc(OC)c1OC	42.8% (inactive)
CCCCC1CCCC12NC(=O)NC2=O (stereo not given)	112% (inactive)
O=S(=O)(NCCCNc1nccc(-c2c(-c3ccc(O)cc3)nc3sccn23)n1)c1ccc(F)cc1	-19.2% (active)
COc1ccc(-c2nc(SCC(=O)Nc3ccc(C(=O)/C=C/c4ccc(Cl)cc4)cc3)[nH]c(=O)c2C#N)cc1	39.4% (inactive)
CC/C(=C(/c1ccc(OCCN(C)C)cc1)c1ccc(OC(=O)CCCCCCCCC(=O)c2c(C)[nH]c(/C=C3\N=C(c4ccc[nH]4)C=C3OC)c2C)cc1)c1ccccc1	53.4% (inactive)
